Results on 33 molecules are retold here after PubChem BioAssay AID588790 (National Center for Advancing Translational Sciences (NCATS), 2011).

SMILES strings stand for the structures. About 85 (7%) of roughly 1,200 compounds were called active. Where a call stands in place of a potency, no number is given. The call rests on the fitted dose curve. Only a selection was taken, and actives are over-represented in it overall.
Potency means the concentration at half of the fitted maximal effect.

Beta-2 adrenergic receptor (Homo sapiens), sequence (P07550 whole entry, looked up): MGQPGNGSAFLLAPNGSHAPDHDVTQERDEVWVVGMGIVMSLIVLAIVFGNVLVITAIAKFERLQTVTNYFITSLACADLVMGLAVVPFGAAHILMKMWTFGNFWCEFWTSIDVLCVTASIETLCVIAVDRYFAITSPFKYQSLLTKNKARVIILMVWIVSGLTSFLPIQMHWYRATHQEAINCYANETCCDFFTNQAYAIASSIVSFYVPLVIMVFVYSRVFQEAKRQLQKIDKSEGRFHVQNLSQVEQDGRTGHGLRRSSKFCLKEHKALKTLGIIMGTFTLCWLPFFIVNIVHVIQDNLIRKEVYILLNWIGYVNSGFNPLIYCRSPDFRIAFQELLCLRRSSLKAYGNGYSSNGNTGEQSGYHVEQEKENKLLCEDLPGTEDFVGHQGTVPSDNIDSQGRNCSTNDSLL

The test concerns the target Beta-2 adrenergic receptor (Homo sapiens) (UniProt P07550). The test can be described thus: qHTS assay of beta-arrestin-biased ligands of beta2-adrenergic receptor: Hit Validation with GloSensor. Particulars: W9-Glo22F cells, GloSensor cAMP luminescence, beta2AR agonism; activation: at 46.1 µM (top of the series). In short, it runs like this:
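W9-Glo22F cells plated and incubated overnight at 37 deg C, 5% CO2, then compounds pinned in. GloSensor reagent added, 10 min at room temperature, luminescence read.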
Regarding `CCOC(=O)c1cnc(-n2nc(C)cc2C)nc1N(C)C`, the Potency entry is “inactive”.

In the case of `O=C(Nc1ccccc1)N1CCCC(c2nc(-c3cccs3)no2)C1` (stereo not drawn), the Potency entry is “inactive”.

In the case of `COc1ccc(CNc2nc(SCC(=O)NCc3ccco3)nc3ccccc23)cc1`, the Potency result was “inactive”.

With `NC(=S)N=Nc1c(O)n(Cc2ccc(F)cc2)c2ccccc12`, the Potency entry was “inactive”.

With `Cn1c(CNC(=O)c2ccccc2F)nnc1SCC(=O)c1ccccc1`, the Potency entry was “inactive”.

As to `CCC(NC(C)C)C(O)c1ccc(O)c(O)c1` (stereo not drawn), the Potency is 0.0065 µM (active).

For `O=C(Oc1cccc2cccnc12)c1ccc2c(c1)OCCO2`, the Potency result was “inactive”.

`NC(=S)N/N=C1\CC(c2ccc3c(c2)OCCCO3)Oc2ccc(F)cc21` (stereo not drawn): the Potency was 11.6 µM (active).

With `C=CC[n+]1c(-c2ccc(C)cc2)csc1NNC(=O)Nc1ccccc1`, the Potency result was “inactive”.

With `O=C(Nc1ccc(Nc2ccccc2)cc1)c1cc([N+](=O)[O-])ccc1Cl`, the Potency entry is “inactive”.

In the case of `C/C(CC(C)(C)C1CCCCC1)=N\NC(N)=S`, the Potency result was “inactive”.

For the molecule `FC(F)(F)c1cc(Nc2ccccc2)nc(-c2ccccn2)n1`, the Potency was 18.4 µM (active).

Take `CN1CCN(C(=O)c2ccccc2[N+](=O)[O-])CC1`: the Potency entry was “inactive”.

Consider `CCC(=O)N1CCC2(CC1)Oc1ccc(Cl)cc1C(=O)C21CC(c2ccccc2)=NO1` (stereo not drawn), for which the Potency was 23.1 µM (active).

Take `CC(=C/c1ccccc1)/C=N/n1c(C)n[nH]c1=S`: the Potency is 25.9 µM (active).

As for `Cc1ccc2cccc(SCC(=O)Nc3ccc(F)cc3)c2n1`, the Potency result is “inactive”.

Consider `Cc1ccc(NC(=S)NC(NC(=O)c2ccco2)C(Cl)(Cl)Cl)cc1` (stereo not drawn), for which the Potency entry is “inactive”.

`CCCOCc1ccc(O)c2ncccc12`: the Potency entry was “inactive”.

For the molecule `O=C1c2ccccc2[C@@H]2C[C@@H](O)[C@H](Nc3cccc4ccccc34)CCN12`, the Potency result is “inactive”.

Turning to `COc1cc(/C=N/NC(=O)c2cncc(Br)c2)cc([N+](=O)[O-])c1O`, the Potency result was “inactive”.

Consider `NC(=S)N=Nc1c(O)n(CCCl)c2ccc(Cl)cc12`, for which the Potency was 32.6 µM (active).

As to `c1coc(CNc2nc3nonc3nc2NCc2ccco2)c1`, the Potency result is “inactive”.

`Cc1cccnc1NCc1ccc(O)c2ncccc12`: the Potency entry is “inactive”.

`Cc1ccc(N(Cc2cc(=O)[nH]c3ccccc23)C(=O)c2ccco2)cc1`: the Potency entry is “inactive”.

Regarding `CCCNC(=O)Cn1cnc2sc(C(=O)Nc3ccc4c(c3)OCO4)c(C)c2c1=O`, the Potency entry was “inactive”.

On to `Cc1cccc(NC(=S)NCc2ccco2)n1`, for which the Potency entry is “inactive”.

As for `COc1ccc(Oc2nc(-c3ccncc3)nc3ccccc23)cc1`, the Potency was 29.1 µM (active).

With `Oc1ccccc1/C=N/Nc1nc2ccccc2o1`, the Potency entry was “inactive”.

For the molecule `NS(=O)(=O)c1ccc(CCNC(=O)CSc2ccc(Cl)cc2)cc1`, the Potency result was “inactive”.

For `COCCNC(=S)N/N=C(\C)c1ccc(Cl)c(Cl)c1Cl`, the Potency result is “inactive”.

For `COC(=O)CSc1ccc2nnc(-c3ccc(OC)c(OC)c3)n2n1`, the Potency was 25.9 µM (active).

Turning to `COc1ccc(NC(=O)c2cc3c(-c4ccc(OC)c(OC)c4)nn(C)c3s2)cc1OC`, the Potency result is “inactive”.

Consider `C=C(C)CNC(=S)N/N=C/c1ccco1`, for which the Potency result is “inactive”.
